# Assay outcomes: PubChem BioAssay, Sanford-Burnham Center for Chemical Genomics
# Shown are actives, neighbours in structure and some others; about 4% of the full set was active somewhere.
# CF NFkB inh: blocks PAF-induced NF-kB reporter in cystic fibrosis cells | inhibition, % at 5 µM | AID 588850 | hit rate 0.86% among 360,000 | KKLEB NF-kB-GFP reporter, GFP fluorescence overnight;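 active means at least 50% inhibition at 5 µM, scaled per plate between neutral and stimulator controls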;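 further: PAF is a Pseudomonas aeruginosa culture filtrate used as stimulus; plate controls were PAF-stimulated DMSO wells for no effect and unstimulated DMSO wells for full effect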
# HIF-2a block: blocks HIF-2a reporter activity | 786-0 RCC cells HIF-2a reporter, luciferase luminescence, overnight | inhibition, % at 18.8 µM | hit rate 0.72% among 360,000 | AID 624352;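 active means inhibition of the luminescence signal of 40% or more relative to plate controls, in a single-dose primary screen at 18.75 µM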
# TWEAK Fn14 block: inhibitors of TWEAK-Fn14 interaction signaling. TWEAK-stimulated Fn14 reporter cells, luciferase luminescence, 8 h. inhibition, % at 10 µM. hit rate 2% among 360,000. AID 1159606; in the data active means inhibition above about 50%
# Peg3 promoter: Peg3 promoter activity inhibition | HeLa PEG-Prom luciferase reporter, luminescence, overnight | inhibition, % at 20 µM | hit rate 1.7% among 360,000;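 active means inhibition of at least 50% at 20 µM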
# TROY signal inh: inhibitors of TROY-dependent NF-kB signaling; Q293 LMP1-TROYcd NF-kB luciferase reporter, 4 h; inhibition, % at 10 µM; hit rate 0.98% among 360,000;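 active means compounds whose plate-normalised and pattern-corrected inhibition of the luciferase reporter signal at the single screening dose is 50% or more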
# KKLEB cytotox: counter-screen for CF NF-kB inhibitors: cytotoxicity. KKLEB CF airway cells viability, ATPlite luminescence, overnight; stronger effect = lower value; cells stimulated with P. aeruginosa culture filtrate. activity change (cytotoxicity), % at 5 µM. hit rate 0.36% among 360,000;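 active means corrected activity change at or below -50% at 5 µM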
# * hit, by the source's call; / = not tested or not shown.
SMILES,CF NFkB inh,HIF-2a block,TWEAK Fn14 block,Peg3 promoter,TROY signal inh,KKLEB cytotox
CN(C)c1ccc(-[n+]2c(-c3ccccc3)cc(-c3ccccc3)cc2-c2ccccc2)cc1,49,35,66*,72*,47,-45
Cn1ncnc2c(=O)n(C)c(=O)nc1-2,102*,82*,106*,105*,88*,-97*
N#CC(C#N)=Cc1ccc(-c2ccccc2F)o1,-58,-7,70*,-32,11,14
CCOc1ccc(Br)c(C2(O)CC(C)N(C)CC2C)c1 (stereo not drawn),12,19,10,14,5,-9
CC1=C(O)C(=O)C=C2C1=CC=C1C2(C)CCC2(C)C3CC(C)(C(=O)O)CCC3(C)CCC12C (stereo not drawn),78*,92*,106*,105*,89*,-75*
CC(C)(O)/C=C/C(=O)[C@](C)(O)C1[C@H](O)C[C@@]2(C)C3CC=C4C(C[C@H](O)[C@@H](O)C4(C)C)[C@]3(C)C(=O)C[C@]12C (stereo partly drawn),71*,30,-7,61*,56*,-75*
COC1CCC(OC2CC(C3(C)CCC4(CC(O)C(C)C(C(C)/C=C(\C)C(=O)C(C)CC(C)C(=O)O)O4)O3)OC3(OC(C4OC(O)(CO)C(C)CC4C)CC3C)C2C)OC1C (stereo not drawn),82*,74*,50*,98*,55*,-75*
Clc1ccc(CCC(Cn2ccnc2)Sc2c(Cl)cccc2Cl)cc1 (stereo not drawn),36,1,6,20,23,16
Cc1cccc(C)c1-n1nnnc1C(c1cc2ccccc2o1)N1CCC(n2c(=O)[nH]c3ccccc32)CC1 (stereo not drawn),25,-41,102*,102*,77*,-4
O=S(=O)(c1ccccc1)N1Cc2ccccc2-n2nncc2C1,1,3,-45,3,-32,-2
Cc1ccc2cc(CNCCc3ccccc3C)c(=O)[nH]c2c1,12,-8,4,-9,6,-2
Cc1cccc(C)c1-n1nnnc1C(C1CC1)N1CCC2(CC1)C(=O)NCN2c1ccccc1 (stereo not drawn),4,5,37,30,75*,-4
COc1ccc2[nH]c(C)c(CCNCc3cc(OC)c4c(c3)OCO4)c2c1,4,8,20,4,64*,0
CCCCn1c(NC(=O)c2ccc(Br)o2)c(C(=O)OCC)c2nc3ccccc3nc21,26,20,71*,22,59*,-33
CCCCn1c(NS(=O)(=O)c2ccccc2)c(C(=O)OCC)c2nc3ccccc3nc21,0,0,80*,18,69*,8
CC1=NCCc2c1[nH]c1ccccc21,-26,23,-9,-1,-7,-5
CC(=O)O/C(=C1\CC2C3CC=C4CC(OC(C)=O)CCC4(C)C3CCC2(C)C1=O)C(F)(F)F (stereo not drawn),8,6,15,63*,19,9
O=C(c1ccccc1F)c1cn(CC(=O)N2CCCC2)c2ccccc12,2,21,12,4,22,13
O=[N+]([O-])c1ccc(C[n+]2c(-c3ccccc3)cc(-c3ccccc3)cc2-c2ccccc2)cc1,3,11,9,-15,-3,1
O=c1[nH]c(=O)n(-c2ccccc2F)c(O)c1/C=C1\C=Nc2ccccc21,15,39,54*,35,2,2
CC(C)C(NC(=O)C(C(C)C)N(C)C)C(=O)N(C)C(C(=O)N1CCCC1C(=O)N1CCCC1C(=O)NCc1ccccc1)C(C)C (stereo not drawn),64*,31,5,-3,17,-42
CCc1nn2c(=O)c(F)c(N3CCNCC3)nc2s1,3,-3,9,-24,-6,-12
C=CCn1c(O)c(C(C)=NCC2CCCO2)c(=O)[nH]c1=O (stereo not drawn),1,6,9,8,-11,4
Fc1cccc(C2NCc3ccccc3-n3cccc32)c1 (stereo not drawn),1,9,-5,-5,-1,-4
CC(=O)N1N=C2C3CCN(CC3)C2C1c1ccccc1 (stereo not drawn),1,13,-12,6,-4,-2
